TTR transcr act = increases transthyretin transcription. SH-SY5Y TTR promoter Gaussia luciferase, luminescence; 100% = recombinant luciferase protein wells. activation, % at 16.7 µM. 92,000 tested, 1.3% active. AID 1117267;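 active = activation above the mean of all tested compounds plus 3 SD, cut at about 9.5% in these data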;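 also: cells exposed to compounds for one day before reading; 0% = median of all test compound wells on the plate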
HuH7 TTR inh = decreases TTR transcription in HuH7 cells in activator counter-screen; shares compounds with TTR transcr act; HuH7 TTR promoter-Gaussia luciferase reporter, luminescence; inhibition, % at 16.7 µM; 1,100 tested, 4% active; AID 1117279;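 active = average inhibition above the solvent-only control wells' mean plus 3 SD, cut at about 15% in these data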;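 also: 0% = cells with DMSO only and 100% = cells with inhibitor control FD; inhibitors lower well luminescence so higher value means more inhibition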
TTR up confirm = human TTR transcription activation, confirmation; shares compounds with TTR transcr act; SHSY5Y TTR promoter Gaussia luciferase, luminescence; 100% = purified Lucia enzyme wells, no cells; activation, % at 16.7 µM; 1,100 tested, under 10 active;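 active = mean activation above a set limit taken from the earlier primary screen, cut at about 11% in these data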;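 also: 0% = DMSO-treated cells and 100% = recombinant Lucia luciferase without cells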
* marks the source's active call; other numbers are inactive results. This excerpt belongs to a sample that is enriched for hits.

Results for C=CC[C@@H](CC(=O)NCCO)C(=O)N[C@@H](COC(=O)[C@@H](CC=C)CC(=O)OC(C)(C)C)Cc1ccccc1 ?
TTR transcr act: 6

Results for O=C1c2ccccc2C(=O)N1CCN1CCCCC1 ?
TTR transcr act: -2

Results for c1ccc(-c2ccc(-c3ccccn3)s2)nc1 ?
TTR transcr act: -1

Results for CC#CC(=O)N[C@H]1CC[C@@]23CCCN2C(=O)CCC[C@H]3[C@H]1C ?
TTR transcr act: -2

Results for O=C1CCC[C@H]2C[C@H](NCc3cccc(Cl)c3)CC[C@]23CCCN13 ?
TTR transcr act: 0

Results for C[C@@H]1CCN(C2CC2)S(=O)(=O)c2c(cccc2N2CCC[C@H]2CO)O1 ?
TTR transcr act: 0

How did CC1CN(CC(=O)c2c(N)n(Cc3ccccc3)c(=O)n(C)c2=O)CC(C)O1 (centres undefined) do in these assays?
TTR transcr act: -2

What do the screens show for `CCOCCn1c(CN2CCc3ccccc3C2)nc2c1c(=O)n(C)c(=O)n2C`?
TTR transcr act: 13*; HuH7 TTR inh: 2; TTR up confirm: 0

Results for C[C@H]1[C@@H](NC(=O)c2ccc(O)cc2)CC[C@@]23CCCN2C(=O)CCC[C@@H]13 ?
TTR transcr act: -1

How did Cc1cc(C)c(C)c(S(=O)(=O)N2CCC(C(=O)NCCCN3CCCC3=O)CC2)c1C do in these assays?
TTR transcr act: -2

How did NC1=NS(=O)(=O)Nc2ccccc21 do in these assays?
TTR transcr act: -1

Results for Cc1cccc(Oc2nc(-c3ccccc3)cc(C)c2S(C)(=O)=O)c1C ?
TTR transcr act: 12*; HuH7 TTR inh: -9; TTR up confirm: -1

Results for O=C(OCC#CCSc1nnc(-c2cc3ccccc3cc2O)o1)c1ccc(F)cc1 ?
TTR transcr act: 0

Results for COC(=O)[C@@]12CCCCN1[C@H](c1ccc(-c3ccc(C(C)=O)cc3)cc1)[C@H]1C(=O)N(C)C(=O)[C@H]12 ?
TTR transcr act: -2

What do the screens show for `O=C(OCC#CCSc1nnc(-c2ccc(F)cc2)o1)c1ccc(F)cc1`?
TTR transcr act: -1

What do the screens show for `Cc1ccc(N(CC(=O)NC(C)(C)C)C(=O)CCC(=O)Nc2nccs2)cc1C`?
TTR transcr act: 9.7*; HuH7 TTR inh: -11; TTR up confirm: -1

What do the screens show for `C=CCN1C(=O)[C@@H](CC(=O)N2CCN(C(=O)C3CC3)CC2)[C@]2(C(=O)OC)CCCCC=C12`?
TTR transcr act: 0

How did COc1cccc(OCc2cc(C(=O)N3CCN(C4CCCC4)CC3)no2)c1 do in these assays?
TTR transcr act: 1

What do the screens show for `O=[N+]([O-])c1ncccc1OCCOc1ccc(Cl)cc1Cl`?
TTR transcr act: 0

What do the screens show for `C[C@@H]1COc2cc(Br)ccc2S(=O)(=O)N1Cc1cn(CC2CCCCC2)nn1`?
TTR transcr act: -2

Results for C=CCN1C(=O)[C@@H](CC(=O)NCCCOCCCC)[C@]2(C(=O)OC)CCCCC=C12 ?
TTR transcr act: 2

What do the screens show for `CC(C)c1ccc(NC2CCCN(C(=O)c3cccs3)C2)cc1` (centres undefined)?
TTR transcr act: 11*; HuH7 TTR inh: -5; TTR up confirm: -1

What do the screens show for `C=CCN(Cc1ccc2c(c1)OCO2)C(C#CCCCC)C(C)C` (centres undefined)?
TTR transcr act: 1

How did CCOc1ccc(NC(=O)CN2CCN(CC(=O)Nc3ccccc3OC)CC2)cc1 do in these assays?
TTR transcr act: -2

How did COc1ccc(CNC(=S)N/N=C/c2ccncc2)cc1 do in these assays?
TTR transcr act: 0

How did CCOC(=O)C1CCN(C(=O)CN(c2ccc3c(c2)OCO3)S(C)(=O)=O)CC1 do in these assays?
TTR transcr act: 18*; HuH7 TTR inh: -10; TTR up confirm: 2

Results for N=c1c2c(ccn1Cc1ccccc1)Oc1ccc3ccccc3c1C2c1ccccc1 (centres undefined) ?
TTR transcr act: -4

Results for CC(NC(=O)CSc1cccc(C(F)(F)F)c1)c1ccccc1 (centres undefined) ?
TTR transcr act: -1

Results for COC(=O)c1ccccc1NC(=O)c1nc2nc(C)cc(C(F)F)n2n1 ?
TTR transcr act: 9.8*; HuH7 TTR inh: -9; TTR up confirm: 0

How did COc1ccc2c(c1)C[C@@H](CON1C(C)(C)CCCC1(C)C)N2S(=O)(=O)c1ccc(C)cc1 do in these assays?
TTR transcr act: 1

What do the screens show for `Cc1cc2ccc3ccccc3c2cc1CN(C)C`?
TTR transcr act: 6

Results for CCCCn1nnnc1C1c2ccccc2OCC(=O)N1Cc1ccc2c(c1)OCO2 (centres undefined) ?
TTR transcr act: 4

Results for O=C(NCc1cccs1)NC1CCCCC1 ?
TTR transcr act: 1

How did CCC(CC)NC(=O)CSc1nnc(-c2ccc(OC)cc2)n1C(C)C do in these assays?
TTR transcr act: 1

What do the screens show for `CC1(c2nnnn2Cc2ccccc2)CSCC(=O)N1Cc1cccs1` (centres undefined)?
TTR transcr act: -1

Results for COc1ccc(SCCc2nnc(-c3ccccc3)o2)cc1 ?
TTR transcr act: -1

How did COc1ccc2ccccc2c1-c1c(C(=O)c2ccc(Br)cc2)[nH]c(N)c1C(=O)NC1CCCCC1 do in these assays?
TTR transcr act: 0

What do the screens show for `O=C(NCC(c1ccccc1)c1ccccc1)[C@H](Cc1ccccc1)NC1(C(=O)NC2CCCCC2)CCCC1`?
TTR transcr act: 0

How did Cc1ccc(C(=O)O/N=C2\CCCc3ccccc32)cc1 do in these assays?
TTR transcr act: 23*; HuH7 TTR inh: -2; TTR up confirm: 0

Results for O=C1SCCC1NC(=O)C(c1ccccc1)c1ccccc1 (centres undefined) ?
TTR transcr act: 18*; HuH7 TTR inh: 0; TTR up confirm: -1

What do the screens show for `CCNC(=O)CCc1nc(-c2ccc(C(C)C)cc2)no1`?
TTR transcr act: 0

How did Cc1ccsc1-c1nc(C(N)=O)c2[nH]c(=O)n(-c3ccc(Cl)cc3)c2n1 do in these assays?
TTR transcr act: 2

What do the screens show for `CC1CCCN(CC(=O)N2c3ccccc3Sc3ccccc32)C1` (centres undefined)?
TTR transcr act: 15*; HuH7 TTR inh: 0; TTR up confirm: 0

How did CCOC(=O)N1CCN(C(=O)C[C@H]2C[C@@]3(C(=O)OC)C(=C[C@H](C4CCCC4)O[C@@H]3C)N(Cc3ccc(Cl)cc3Cl)C2=O)CC1 do in these assays?
TTR transcr act: 1

What do the screens show for `COc1cccc(-c2csc(NC(=O)C3CC3)n2)c1`?
TTR transcr act: 11*; HuH7 TTR inh: 33*; TTR up confirm: -1

Results for O=C(NCCc1c[nH]c2ccccc12)OCc1cn(Cc2cccc(Cl)c2)nn1 ?
TTR transcr act: -1

How did COc1ccc(S(=O)(=O)Nc2ccc(NC(C)=O)cc2)cc1 do in these assays?
TTR transcr act: 3

Results for CC(=O)c1ccc(NC(=O)CCc2c(C)nn(-c3ccc(N4CCOCC4)nn3)c2C)cc1 ?
TTR transcr act: -2

What do the screens show for `C#CCNC(=O)c1cnn(-c2ccccc2)c1N`?
TTR transcr act: -1

What do the screens show for `O=C(NCc1ccco1)C(c1ccccc1)N(CC1CCCO1)C(=O)Cn1nnc2ccccc21` (centres undefined)?
TTR transcr act: 6

What do the screens show for `CCOC(=O)c1sc(N(Cc2ccccc2)C(=O)CCl)nc1C`?
TTR transcr act: -1

How did CC(=O)c1cc(-c2ccc(-c3cc(C(=O)O)c4ccccc4n3)cc2)c(=O)n2c1CCC2 do in these assays?
TTR transcr act: 2

Screens (PubChem)
